This is a sample that favours compounds with a hit; in the whole collection about 2.3% have one here.
Jurkat NFkB inh: inhibitors of the PMA/ionomycin-induced NF-kB reporter in Jurkat cells. PMA/ionomycin-induced NF-kB luciferase reporter, luminescence. inhibition, % at 4 µM. 330,000 compounds, 0.53% hits; in the data active = inhibition above about 50%
Gli-Sufu antag: Gli-Sufu pathway antagonism; Sufu-KO-LIGHT fibroblasts, Gli luciferase reporter luminescence; 340,000 compounds, 0.74% hits; inhibition, % at 5 µM;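 active = inhibition above about 55%, limit read from the data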
Shn3 inh set2: reduces Shn3 3'UTR luciferase signal in osteoblasts | Clone20 osteoblast Shn3 3'UTR firefly luciferase, 24 h | inhibition, % at 12.5 µM | 360,000 compounds, 0.52% hits | AID 588674;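 active = mean inhibition of at least 75% with every replicate also reaching 75%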
EBV LMP1 NFkB: reduces LMP1-driven NF-kappaB luciferase signal. AID 504558. 350,000 compounds, 0.69% hits. inhibition, % at 12.5 µM. LMP1-induced NF-kappaB luciferase reporter cells, luminescence; in the data active = inhibition above about 41%
TRPM1 prom inh: inhibitors of MITF-driven TRPM1 promoter in melanoma cells; AID 488899; SK-MEL-5 TRPM1 promoter luciferase, 24 h; inhibition, % at 12.5 µM; 330,000 compounds, 0.83% hits;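 active = mean inhibition across replicates of 60% or more, whatever share of single replicates reaches that level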
697 NFkB inh: lowers PMA/ionomycin-induced NF-kB signal in 697 B cells; 697 B-cell NF-kB luciferase reporter, 16 h; AID 435022; inhibition, % at 4 µM; 330,000 compounds, 0.33% hits; in the data active = inhibition above about 35%
Gli antag conf: confirmation of Gli-SUFU pathway antagonists. shares compounds with Gli-Sufu antag. Sufu-KO-LIGHT cells, Gli luciferase reporter, luminescence. inhibition, % at 5 µM. 2,500 compounds, 40% hits. AID 602428;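 active = mean inhibition at 5 µM reaching about 45%, limit read from the data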
SufuKO cytotox: cytotoxicity counter-screen for Gli-SUFU antagonists | shares compounds with Gli-Sufu antag | Sufu-KO-LIGHT cells cytotoxicity, ATP luminescence | cytotoxicity, % at 5 µM | 2,500 compounds, 32% hits;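 active = mean cytotoxicity at 5 µM above about 25%, limit read from the data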;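 note: cells exposed to compound overnight for roughly 16 to 18 hours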
Wnt3a cs: counter-screen for Gli-SUFU antagonists: Wnt3a reporter inhibition. 2,500 compounds, 20% hits. inhibition, % at 6.25 µM. Wnt-LIGHT cells, Wnt3a-driven luciferase reporter, luminescence. shares compounds with Gli-Sufu antag;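 active = mean inhibition above about 25%, limit read from the data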
Numbers stand for hits.

Results for CCOc1cccc(=NC2CCCCC2)c2c(C)n(C)c(C)c12 ?
Jurkat NFkB inh: inactive; Gli-Sufu antag: 86; Shn3 inh set2: inactive; 697 NFkB inh: inactive; Gli antag conf: 89; SufuKO cytotox: 44; Wnt3a cs: inactive

Results for CC(NCc1cccc(Cl)c1Cl)C(O)c1ccccc1 (centres undefined) ?
Jurkat NFkB inh: inactive; Gli-Sufu antag: 97; Shn3 inh set2: inactive; EBV LMP1 NFkB: inactive; TRPM1 prom inh: inactive; 697 NFkB inh: inactive; Gli antag conf: inactive; SufuKO cytotox: inactive; Wnt3a cs: inactive

How did COC(=O)C1=C(c2ccc(-c3ccccc3)c(F)c2)C[C@@H]2CC[C@H]1N2C(=O)NCc1ccco1 do in these assays?
Jurkat NFkB inh: inactive; Gli-Sufu antag: inactive; Shn3 inh set2: inactive; EBV LMP1 NFkB: inactive; TRPM1 prom inh: inactive; 697 NFkB inh: inactive

How did CCCCCCn1c(=O)c(C(=O)Nc2cnccn2)c(O)c2ccccc21 do in these assays?
Jurkat NFkB inh: inactive; Gli-Sufu antag: 78; Shn3 inh set2: inactive; EBV LMP1 NFkB: inactive; TRPM1 prom inh: 73; 697 NFkB inh: inactive; Gli antag conf: 79; SufuKO cytotox: inactive; Wnt3a cs: 30

What do the screens show for `COC(=O)C1=C(c2cc3ccccc3o2)C[C@@H]2CC[C@H]1N2C(=O)N1CCC(C)CC1`?
Jurkat NFkB inh: inactive; Gli-Sufu antag: inactive; Shn3 inh set2: inactive; EBV LMP1 NFkB: inactive; TRPM1 prom inh: inactive; 697 NFkB inh: inactive; Gli antag conf: inactive; SufuKO cytotox: inactive; Wnt3a cs: inactive

What do the screens show for `O=c1[nH]c(CN2CC=C(c3ccccc3)CC2)nc2scc(-c3ccccc3)c12`?
Jurkat NFkB inh: inactive; Gli-Sufu antag: inactive; Shn3 inh set2: inactive; EBV LMP1 NFkB: inactive; TRPM1 prom inh: inactive; 697 NFkB inh: inactive

How did Cc1ccc(-c2cc(-c3ccc(C)cc3)[n+](-c3ccc(C(=O)[O-])cc3)c(-c3ccc(C)cc3)c2)cc1 do in these assays?
Jurkat NFkB inh: inactive; Gli-Sufu antag: inactive; Shn3 inh set2: inactive; EBV LMP1 NFkB: inactive; TRPM1 prom inh: inactive; 697 NFkB inh: inactive

How did Cc1cc(-c2ccccc2)cc(C)[n+]1Cc1ccccc1 do in these assays?
Jurkat NFkB inh: inactive; Gli-Sufu antag: 79; Shn3 inh set2: inactive; EBV LMP1 NFkB: inactive; TRPM1 prom inh: inactive; 697 NFkB inh: inactive; Gli antag conf: 84; SufuKO cytotox: inactive; Wnt3a cs: 32

What do the screens show for `COc1ccc(O)c2c(=O)c3c(OC)cc4c(c3oc12)C1C=COC1O4` (centres undefined)?
Jurkat NFkB inh: inactive; Gli-Sufu antag: 60; Shn3 inh set2: inactive; EBV LMP1 NFkB: 64; TRPM1 prom inh: inactive; 697 NFkB inh: inactive; Gli antag conf: 69; SufuKO cytotox: 37; Wnt3a cs: inactive

How did CC(=O)NN1C(=O)c2ccccc2NC1c1cccnc1 (centres undefined) do in these assays?
Jurkat NFkB inh: inactive; Gli-Sufu antag: inactive; Shn3 inh set2: inactive; EBV LMP1 NFkB: inactive; TRPM1 prom inh: inactive; 697 NFkB inh: inactive

What do the screens show for `COc1ccc(C=C2C(=O)NC(=S)NC2=O)cc1`?
Gli-Sufu antag: inactive; Shn3 inh set2: inactive; EBV LMP1 NFkB: inactive; TRPM1 prom inh: inactive

Results for CC(C)C(NC(=O)C(C(C)C)N(C)C)C(=O)N(C)C(C(=O)N1CCCC1C(=O)N1CCCC1C(=O)NCc1ccccc1)C(C)C (centres undefined) ?
Gli-Sufu antag: inactive; Shn3 inh set2: inactive; EBV LMP1 NFkB: inactive; TRPM1 prom inh: 65; Gli antag conf: 57; SufuKO cytotox: 52; Wnt3a cs: inactive

How did COc1cc2c3c(c1OC)Oc1ccc(cc1)C[C@H]1c4c(cc(OC)c(OC)c4Oc4ccc(cc4)C[C@@H]3N(C)CC2)CCN1C do in these assays?
Jurkat NFkB inh: inactive; Gli-Sufu antag: 65; Shn3 inh set2: inactive; EBV LMP1 NFkB: inactive; TRPM1 prom inh: 91; 697 NFkB inh: inactive; Gli antag conf: inactive; SufuKO cytotox: inactive; Wnt3a cs: inactive
